In the library only some 2.6% were active in any assay of this set; here they are far more common.
TROY signal inh – blocks TROY-dependent signaling in reporter cells | AID 1347056 | inhibition, % at 10 µM | actives 0.98% (n = 360,000) | Q293 LMP1-TROYcd NF-kB luciferase reporter, 4 h;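 active = compounds whose plate-normalised and pattern-corrected inhibition of the luciferase reporter signal at the single screening dose is 50% or more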
LGR2 inh – blocks bursicon-induced cAMP signaling via Drosophila LGR2; actives 0.35% (n = 380,000); inhibition, % at 9.99 µM; HEK293 LGR2, CRE-luciferase, bursicon-stimulated, 4 h;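 active = drop in luminescence signal, shown as inhibition above about 50% in the replicate tests, limit read from the data, passing the limit was not always enough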;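 also: agonist challenge used bursicon conditioned medium at about half maximal strength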
EBV LMP1 NFkB – reduces LMP1-driven NF-kappaB luciferase signal; LMP1-induced NF-kappaB luciferase reporter cells, luminescence; inhibition, % at 12.5 µM; actives 0.69% (n = 350,000); in the data active = inhibition above about 41%;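 also: 0% = neutral control wells and 100% = reference inhibitor control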
TWEAK-Fn14 inh – TWEAK-Fn14 signaling inhibition; inhibition, % at 10 µM; AID 1159606; actives 2% (n = 360,000); TWEAK-stimulated Fn14 reporter cells, luciferase luminescence, 8 h; in the data active = inhibition above about 50%
EWS-Fli inh – inhibitors of EWS/Fli oncoprotein transcriptional activity; inhibition, % at 12.6 µM; AID 651661; actives 0.67% (n = 350,000); A673 NR0B1-luciferase reporter, viability-normalised;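 active = mean inhibition of at least 50% after viability correction, with every replicate also passing that limit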;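 also: firefly luciferase signal divided by Alamar Blue viability fluorescence both relative to DMSO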
* hit, by the source's call; u = inconclusive; x = no result given.

SMILES | TROY signal inh | LGR2 inh | EBV LMP1 NFkB | TWEAK-Fn14 inh | EWS-Fli inh
COc1cccc(C(=O)N2CCN(c3ccccn3)CC2)c1 | 5 | -14 | 49* | -25 | 2
Cc1c(Nc2cc(Cl)c3nonc3c2[N+](=O)[O-])c(=O)n(-c2ccccc2)n1C | 84* | 103* | 10 | 50* | 43
CC(=O)c1c(C)[nH]c(C(=O)OCCOc2ccccc2)c1C | 62* | 68* | 33 | -19 | -15
COc1cccc(C(=O)n2c(SC)nc3cc4c(cc32)OCCO4)c1 | -28 | -19 | 4 | 2 | -37
Cc1ccc(O)c(C(=O)/C=C/c2ccc3c(c2)OCCCO3)c1 | -26 | -30 | 3 | 56* | -12
Cc1ccc(C(=O)/C=C/C(=O)c2ccc(C)cc2)cc1 | -11 | -28 | 45* | 19 | 11
COC(=O)c1c(-c2ccc(OC)cc2)c2c(c3c4cc(OC)ccc4n(S(=O)(=O)c4ccc(C)cc4)c13)C(=O)N(C)C2 | x | x | x | x | 6
Cc1cccc(Cn2nc(C(C)(C)C)cc2C(=O)Nc2ccc(F)cc2)c1 | 58* | u | 9 | 26 | -48
C[C@@H]1CN([C@H](C)CO)C(=O)c2cc(NS(=O)(=O)c3ccccc3)ccc2O[C@H]1CN(C)Cc1ccc(C(=O)Nc2ccccc2N)cc1 | x | -4 | x | x | 30
C/C=C/c1ccc([C@@H]2[C@@H](C#N)N(C(=O)NC3CCCCC3)[C@@H]2CO)cc1 | x | -6 | x | x | -2
COc1ccc2c(c1)c(=O)oc1c(C)c(OCc3ccc(C(=O)O)cc3)ccc12 | -25 | -5 | -3 | 2 | x
COc1ccc(NC(=O)N(C)C[C@H]2Oc3ncc(-c4cccnc4)cc3C(=O)N([C@H](C)CO)C[C@H]2C)cc1 | x | 6 | x | x | -14
CCS(=O)(=O)N1CCC2(CC1)CN(C)[C@@H](CO)c1c2c2ccc(OC)cc2n1C | x | -11 | x | x | 5
Cc1ccc(NS(=O)(=O)c2cc(NC(=O)c3ccc4c(c3)NC(=O)CS4)ccc2C)c(C)c1 | 64* | 24 | 7 | 72* | 14
O=C(CNC(=O)c1ccc(Br)cc1)c1ccccc1 | -46 | x | -15 | 0 | -8
COc1ccc2c3c(n(C)c2c1)[C@@H](CO)N(C(=O)c1cnccn1)CC31CN(C)C1 | x | -3 | x | x | -9
CCC(=O)Nc1ccc2c(c1)C(=O)N(C)[C@H]1CC[C@@H](CC(=O)NC3Cc4ccccc4C3)O[C@@H]1CO2 | x | 2 | x | x | 1
CCOC(=O)c1cc(-c2cccc(C(F)(F)F)c2)nc2nc(SC)[nH]c(=O)c12 | 0 | -23 | -4 | 2 | x
Cc1ccc2cc(CCNS(=O)(=O)c3ccc(F)cc3)c(=O)[nH]c2c1C | 56* | 7 | 0 | 59* | 1
c1ccc(-c2nc(-c3ccncc3)no2)cc1 | -44 | -37 | -20 | -4 | x
CCCC(NCC(O)COc1ccc(-c2ccccc2)cc1)c1ccccc1 (stereo not drawn) | 22 | 75* | -11 | -9 | 42
C[C@H](CO)N1C[C@H](C)[C@H](CN(C)C(=O)Nc2ccc(F)cc2)OCCCC[C@H](C)Oc2ccc(NC(=O)Nc3ccc(F)cc3)cc2C1=O | x | 53* | x | x | -7
Cc1cccc(S(=O)(=O)N[C@H]2CC[C@H](CCNC(=O)c3cnccn3)O[C@@H]2CO)c1 | x | -4 | x | x | 12
COc1ccc(C(=O)O/N=C(\C)c2ccccc2)cc1 | 69* | x | -12 | -7 | x
COc1ccc(CN(C)C[C@@H]2Oc3ccc(NC(=O)CCC(F)(F)F)cc3CC(=O)N([C@@H](C)CO)C[C@H]2C)cc1 | x | 16 | x | x | 2
SMILES | TROY signal inh | LGR2 inh | EBV LMP1 NFkB | TWEAK-Fn14 inh | EWS-Fli inh
Cc1ccc(O)c(N=Nc2ccccc2)n1 | 26 | u | 10 | 57* | -84
N#CC1=C(N)N2C(=C(C#N)C1c1ccc(Br)cc1)Nc1ccccc12 (stereo not drawn) | x | 49 | x | x | 19
C[C@@]12C(=O)OC(=O)[C@]1(C)C1CCC2O1 | 66* | 18 | 36 | 98* | 0
O=C(/C=C/Sc1ccccc1)c1ccc(Cl)cc1 | 30 | x | -56 | 78* | x
O=C1OC2(CCCCC2)OC(=O)C1=CNc1nccs1 | x | x | -2 | 55* | x
O=C(Cc1ccc(Cl)cc1)NCCc1c[nH]c2ccccc12 | 0 | 6 | 1 | 7 | 18
Cc1cc(C(=O)COC(=O)c2cccc(O)c2)c(C)n1C1CC1 | -10 | 73* | 35 | 54* | -28
Cc1ccc2[nH]c(C)c(/C=C/c3cc[n+](C)cc3)c2c1 | 28 | 9 | 21 | 33 | 50

Bioassay records (PubChem BioAssay)
